Source: PubChem
This is a sample that favours compounds with a hit; in the whole collection about 20% have one here.
Pf growth 48h: P. falciparum growth inhibition at 48 hours (one generation). P. falciparum luciferase growth in erythrocytes, 48 h. Potency, µM (highest dose often 28.7 µM), usual class: inhibitors. hit rate 5.9% among 310,000
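In quantitative HTS format, infected erythrocytes bearing luciferase-reporter parasites were treated for a single generation at 37 C. Luminescence after adding detection reagent served as the growth measure.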
Shiga toxin inh: inhibitors of Shiga toxin in Vero cells; inhibition, % at 38.7 µM; Vero cells, Shiga toxin protein synthesis inhibition reporter; hit rate 9.2% among 290,000; in the data active means inhibition mostly above about 28%, no sharp cut-off; inactive means mostly below about 43%
Cycloheximide cs: counter-screen for Shiga toxin inhibitors: cycloheximide protein synthesis inhibition. cell reporter, cycloheximide protein synthesis inhibition counterscreen. max response, %. hit rate 12% among 300,000. AID 2314; in the data active means max response mostly above about 13%, no sharp cut-off; inactive means mostly below about 14%; further: read at 38.3 µM for the half of the compounds with a filed dose
HCMV inh: human cytomegalovirus inhibition; HFF cells, HCMV-luciferase reporter, 72 h; stronger effect = lower value; activity change, negative = inhibition, % at 57.5 µM; AID 1259415; hit rate 4.5% among 410,000; in the data active means activity change below about -60%; inconclusive means no clear call, values can overlap the other calls; inactive means above about -39%
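Two-dose cell screen: HFF monolayers treated with compounds and infected with luciferase-expressing HCMV at 1 PFU/cell, 72 h at 37C, then lysed for luciferase measurement.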
Pf growth 96h: inhibits malaria parasite growth, 96 h. P. falciparum luciferase reporter growth, 96 h. Potency, µM (doses to about 28.7 µM), usual class: inhibitors. AID 504834. hit rate 6.9% among 320,000
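Delayed-death screen, second-generation endpoint: infected erythrocytes, 2% hematocrit, 0.05% parasitemia final; 96 hours at 37 C, 5% CO2; luciferase detection reagent; luminescence decrease equals reduced growth.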
A number is an active result; . = inactive; ? = inconclusive; / = not tested or not shown; [ ] = dose if it differs, or a comment. Unless noted, the call rests on the fitted dose curve; in most records, active means well fitted inhibition curve with a large enough effect; inconclusive means small, poorly fitted or top-dose-only effect, or another doubt; inactive means no such curve, though single readings can be large or run the other way.

SMILES | Pf growth 48h | Shiga toxin inh | Cycloheximide cs | HCMV inh | Pf growth 96h
Cc1ccc2c(CC(=O)Nc3sccc3C(N)=O)coc2c1 | . | 81.5 | 40.8 | . | .
CCOc1ccccc1N1CCN(C(=O)C(F)(F)F)CC1 | / | . | . | / | .
Cc1cccc(C)c1NC(=S)/C(=C(\[O-])c1cccs1)[n+]1ccccc1 | . | . | . | . | .
C[C@@H](C(=O)Nc1nc2ccc(F)cc2s1)N1C(=O)C2CC=CCC2C1=O (some centres not stated) | ? | . | 23 | . | .
CCc1cccc(NC(=O)CCNS(=O)(=O)c2ccc3c(c2)oc(=O)n3C)c1 | . | . | . | . | ?
COc1cc(C2C(C(=O)c3ccc(C)o3)=C(O)C(=O)N2CCCn2ccnc2)cc(OC)c1OC (configuration not stated) | . | . | . | / | .
CCOc1ccccc1-c1nnc2n1N=C(c1ccc(OC)cc1)CS2 | / | . | . | / | /
O=C(NCCc1cccs1)C12CN(Cc3ccccc3)CC1C(c1cccc([N+](=O)[O-])c1)=NO2 (configuration not stated) | 8.3µM | . | . | . | ?
Cc1cc(/C=C2\C(=N)N3N=C(C(C)C)SC3=NC2=O)c(C)n1-c1ccccc1 | . | . | . | . | 11.7µM
CC(=O)c1cc(F)c(N2CCN(C(=O)c3ccco3)CC2)cc1C | . | . | 30.9 | . | /
CC(C)Oc1cccc(C(=O)NC(=S)Nc2ccccc2)c1 | . | 119.7 | 93.6 | . | .
CCCCc1nn2c(=O)cc(COC(=O)c3cccc(NC(=O)c4cccc(Cl)c4)c3)nc2s1 | / | / | / | . | /
Cc1ccc(SCC(=O)Nc2ccc(S(=O)(=O)Nc3nccs3)cc2)cc1 | . | . | . | . | .
CCOc1ccccc1N1Cc2ccccc2C1 | 7.38µM | . | . | . | /
Cc1c(NC(=O)CSCc2ccc(Br)cc2)c(=O)n(-c2ccccc2)n1C | . | . | . | . | ?
CCOc1ccccc1C1CC(=O)Nc2cc(C)c(C)cc21 (configuration not stated) | . | / | . | . | 11.7µM
COc1ccc(CCN2C(=O)c3[nH]nc(-c4ccccc4O)c3C2c2cccc(O)c2)cc1OC (configuration not stated) | 10.4µM | . | . | . | 13.1µM
Cc1cccc(Nc2nnc(SCC(=O)c3ccc(O)cc3O)s2)c1 | . | . | . | . | ?
Cc1ccc(-n2c(=S)[nH]c3c(oc4ccccc43)c2=O)cc1C | . | 27 | 13 | . | .
COc1cc2c3nnc(-c4ccc(F)cc4)c-3cn(Cc3cccc(C)c3)c2cc1OC | 0.59µM | . | . | ? | 0.47µM
Cn1c(CSCc2ccccc2)nnc1SCC(=O)Nc1nccs1 | ? | . | . | . | 5.86µM
CN(Cc1c(F)cccc1Cl)C(=O)c1ccc2ccccc2n1 | . | . | . | . | .
COc1cc2c(cc1OC)C(c1ccc(Br)cc1)CC(=O)N2 (configuration not stated) | . | . | . | . | 5.22µM
CN(Cc1ccon1)C(=O)CC1C(=O)NCCN1Cc1ccc(F)c(F)c1 (configuration not stated) | . | . | . | / | .
O=C(Cn1cc([N+](=O)[O-])ccc1=O)NCc1ccc(Cl)cc1Cl | . | 24.3 | 32.9 | / | .
SMILES | Pf growth 48h | Shiga toxin inh | Cycloheximide cs | HCMV inh | Pf growth 96h
O=C(CSc1nnc(Nc2ccccc2)s1)NCc1cccs1 | . | . | . | . | 11.7µM
C=C1C(CCl)(CCl)C2(Cl)C(Cl)C(Cl)C1(Cl)C2(Cl)Cl (configuration not stated) | 1.9µM | / | / | / | 2.7µM
O=C(Nc1ccc(NC(=O)c2cccs2)cc1)c1cccnc1 | . | . | . | . | .
CCN(c1ccccc1)S(=O)(=O)c1ccc(C(=O)Nc2nnc(C3CC3)o2)cc1 | 9.3µM | . | . | -69 | ?
C/C(=N\O)c1sc(-c2ccccc2)nc1C | . | 98 | 46 | . | .
CC(=O)c1ccc(N2CCN(C(=O)c3ccco3)CC2)c(F)c1 | . | 58.6 | 48.4 | . | /
O=C1N/C(=C\c2ccc(O)cc2)C(=O)c2ccccc21 | ? | . | 33.9 | / | .
CCN(CC)S(=O)(=O)c1ccc(OC)c(NC(=O)C(C)Oc2ccc3c(C)cc(=O)oc3c2)c1 (configuration not stated) | 1.85µM | . | . | . | 9.28µM
CCN(CC)CCCN1C(=O)C(O)=C(C(=O)c2ccco2)C1c1ccc(OC(C)C)cc1 (configuration not stated) | . | . | 21.6 | . | ?
CCC(CC)C(=O)Nc1ccccc1SCc1cc(=O)c2cccc(C)c2[nH]1 | / | / | / | . | /
Cc1ccccc1OCc1nc(-c2ccc(Br)o2)no1 | / | . | . | . | .
CCC(C)N1C(=O)S/C(=C/c2ccc3c(c2)n(C)c(=O)n3C)C1=O (configuration not stated) | . | . | 30 | . | .
COc1cc2c(cc1OC)-c1cc3ccc(OC)c(OC)c3c[n+]1CC2 | 0.185µM | / | / | . | 0.165µM
Cc1ccc(NC(=O)c2oc3ccccc3c2NC(=O)Cc2ccccc2)cc1 | / | / | / | . | /
Cc1c(C(=O)Nc2ccccc2)oc2c1C(=O)CC(C)(C)C2 | . | 82 | 33 | . | /
Cc1cc2nc(C3CCN(Cc4nnnn4Cc4ccccc4)CC3)[nH]c2cc1C | ? | . | . | . | 5.2µM
COc1ccc(/C=C/CN2CCC(Oc3ccc(C(=O)N4CCCCC4)cc3)CC2)cc1 | ? | . | . | . | ?
Cc1ccnc(Nc2cccnc2)n1 | / | / | / | . | /
CCN(CC)CCOc1nnc(-c2ccc(C)cc2)c2ccccc12 | / | . | . | . | ?
O=C(N/N=C/c1ccc2c(c1)OCO2)c1ccccn1 | . | 93 | 39 | . | .
CC(=O)c1sc(-c2cccc(Cl)c2)nc1C | . | . | 20 | . | .
Cc1ccc(NC(=O)CCCC2CCCCC2)c(O)c1 | . | 109 | 34 | . | .
O=C(NCCC(c1ccccc1)c1ccco1)c1cccs1 (configuration not stated) | ? | 118.0 | 38.3 | . | ?
Cc1nc(-c2ccc(Cl)cc2)sc1C(=O)NNC(=O)C(C)C | . | . | . | . | .
CCc1ccc(Nc2cc(C(=O)NCCCN(C)c3ccccc3)c3ccccc3n2)cc1 | / | / | / | . | /
SMILES | Pf growth 48h | Shiga toxin inh | Cycloheximide cs | HCMV inh | Pf growth 96h
Cc1ccc(S(=O)(=O)/N=C2/C=C(Sc3ncn[nH]3)C(=O)c3ccccc32)c(C)c1 | 2.08µM | . | 19.4 | / | .
Cc1cc(OCC(=O)N2CCC(C(=O)O)CC2)c2c(C)c(C)c(=O)oc2c1 | . | . | . | . | .
CCN(C(=O)Cn1c(=O)oc2ccccc21)c1ccc(C)c(C)c1 | ? | . | . | . | .
CC(C(=O)Nc1cc(Cl)cc(Cl)c1)N1CCCC1 (configuration not stated) | .[0.00184 µM] | . | . | / | ?
Cc1cccc(C(=O)N/N=C/c2ccc3c(c2)OCO3)n1 | . | . | . | . | .
C[C@@H](C(=O)Nc1nc2ccccc2s1)N1C(=O)C2CC=CCC2C1=O (some centres not stated) | . | . | . | . | .
O=C(Nc1ccccc1)c1cccc2c(=O)c3c([nH]c12)CCCC3 | / | / | / | . | /
